Molecules are shown by their SMILES. The whole screen tested about 290,000 compounds, of which about 150 (0.052%) were called active. The sample holds actives, similar compounds and a random draw of the others, so the mix is not that of the screen. Potency and affinity values are given separately. A number with no mark means an inactive call.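 The calls were made as follows: active = inhibition of at least 50% with at least 30 cells and total cytoplasm GFP at most 10,000,000; inconclusive = under 30 cells or total GFP of 10,000,000 plus; inactive = the rest.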

In the assay the target is G-protein coupled receptor 35 (Homo sapiens) (UniProt Q9HC97). As to the kind of experiment: inhibition of zaprinast-stimulated GPR35 beta-arrestin translocation – imaging, U2OS, beta-arrestin-GFP, zaprinast agonist, primary screen (AID 2058). Conditions: zaprinast antagonism, at 10 µM, active compounds read high.
Sequence of G-protein coupled receptor 35 (Homo sapiens) (Q9HC97 whole entry, looked up): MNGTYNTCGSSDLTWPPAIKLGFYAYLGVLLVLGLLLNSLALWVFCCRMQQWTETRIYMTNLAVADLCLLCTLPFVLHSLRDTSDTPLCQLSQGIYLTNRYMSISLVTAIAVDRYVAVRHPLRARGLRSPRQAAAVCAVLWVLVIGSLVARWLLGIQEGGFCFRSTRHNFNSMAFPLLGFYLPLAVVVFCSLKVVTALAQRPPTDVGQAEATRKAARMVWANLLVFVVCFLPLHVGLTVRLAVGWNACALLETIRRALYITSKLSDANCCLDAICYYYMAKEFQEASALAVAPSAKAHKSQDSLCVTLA
In general, inhibition refers to the relative decrease from the control value, in per cent. In the case of `COc1cccc(C2N=C(c3ccccc3C)NO2)c1OC` (stereo not given), the inhibition is 13.2%.
With `O=c1cc(N=Nc2ccc(Cl)cc2)[nH]c(=O)[nH]1`, the inhibition is 52.2% (active).
For `CCOC(=O)c1ccc(NC(=O)CCc2c(C)nc3ncnn3c2C)cc1`, the inhibition was 10.9%.
As for `CN(C)c1nc(N2CCN(c3ccccc3)CC2)c(C#N)c(=O)o1`, the inhibition was 16.3%.
Consider `CC(O)CSc1nc2c(c(=O)n(C)c(=O)n2C)n1CCCc1ccccc1` (stereo not given), for which the inhibition was 18.8%.
For the compound `CC1Cc2ccccc2N1C(=O)CSc1nc(-c2ccccc2)cs1` (stereo not given), the inhibition was -14.5%.
`COc1ccc(C(=O)Nc2ccc(Cl)cc2C(=O)NCc2ccco2)cc1`: the inhibition is 14%.
For the compound `COc1ccc(C(=O)/C=C/c2ccc(N(C)C)cc2)c(OC)c1`, the inhibition was 21.5%.
Then `N#C/C(=C\c1ccc(N2CCOCC2)o1)C(=O)NC1CCCCC1`, with 8.1%; and `O=S(=O)(Nc1cc2nc3ccccc3nc2n1Cc1ccccc1)c1ccc(Cl)cc1`, with 85.4% (active); and `COc1ccc(/C=C(\C#N)C(=O)NC(C)c2ccccc2)cc1O` (stereo not given), with 9.9%.
In the case of `COC(=O)Cn1c(C)c(/C=C/c2cc[n+](C)cc2)c2ccccc21`, the inhibition was 17.9%.
For `CC1Cc2ccccc2N1C(=O)CN(C)S(=O)(=O)c1cccc2cccnc12` (stereo not given), the inhibition was -6.9%.
On to `O=C(COc1ccc(S(=O)(=O)N2CCCC2)cc1Cl)N1CCN(c2ccccc2)CC1`, for which the inhibition was -0.4%.
On to `O=C(/C=C/c1ccccc1)NC(NC(=S)Nc1cc(Cl)ccc1Cl)C(Cl)(Cl)Cl` (stereo not given), for which the inhibition is 27.8%.
For `CC(=O)Nc1ccc(S(=O)(=O)NCC2CCC(C(=O)NC(C)c3ccccc3)CC2)cc1` (stereo not given), the inhibition was -1.8%.
For the compound `O=C(CCCN1C(=O)/C(=C\c2cccs2)SC1=S)Nc1ccc(C(=O)O)cc1`, the inhibition is 13.3%.
On to `CC(/C=C1\SC(=S)N(CCC(=O)Nc2ccc(O)cc2)C1=O)=C\c1ccccc1`, for which the inhibition is 0.1%.
Take `CCS(=O)(=O)c1ncc(Cl)c(C(=O)Nc2ccc(S(=O)(=O)N3CCC(C)CC3)cc2)n1`: the inhibition was 27.7%.
Next, `CCn1c(CNC(=O)c2ccc(Cl)cc2)nnc1SCC(=O)N1CCOCC1`: -15.6%.
With `CCN(CC)c1ccc(/C=C(\C#N)c2ccccn2)cc1`, the inhibition is 15.1%.
`COc1ccc2nc(N=NC3=C(O)CC(C)(C)CC3=O)sc2c1`: the inhibition was 0.7%.
For the compound `N#C/C(=C/c1ccc(N2CCCCCC2)o1)c1cccc(F)c1`, the inhibition is 104% (active).
In the case of `C[C@@H]1CC=C[C@H]2[C@H]1C(=O)N(Cc1ccccc1)[C@H]2c1ccc(F)c(-c2ccc(N(C)C)cc2)c1`, the inhibition was 17.6%.
Take `CCOC(=O)N1CCN(C(=O)COC(=O)c2ccc(O)cc2O)CC1`: the inhibition is -5.5%.
Regarding `COc1ccc(C(=O)/C=C/C(=O)N(CC(=O)NC2CCCCC2)CC2CCCO2)c(O)c1` (stereo not given), the inhibition was 69.1% (active).
Take `O=C(CN1C(=O)S/C(=C\c2ccc(C(=O)O)cc2)C1=O)Nc1ccccc1`: the inhibition is -1.7%.
As to `CCC(C(=O)O)n1nc(-c2ccccc2)c2cc(Cl)ccc21` (stereo not given), the inhibition was -3.2%.
`O=C(NC1CCCC1)C(c1ccccn1)N(C(=O)c1csnn1)c1ccccc1` (stereo not given): the inhibition is 13.8%.
Regarding `Cc1ccc(/C=C(\C#N)C(=O)NC(C)c2ccccc2)o1` (stereo not given), the inhibition is -5.7%.
For `O=C(Nc1ccccc1F)C1CCCN(S(=O)(=O)c2ccc(-n3cnnn3)cc2)C1` (stereo not given), the inhibition was 7.9%.
As for `CN(Cc1nc(-c2cccc(Cl)c2)no1)C1CCOCC1`, the inhibition was -8.4%.
For `COc1ccc(/C=C2\OC(=S)N(C)C2=O)cc1`, the inhibition is 22.6%.
Then `COC(=O)C1CN(S(=O)(=O)c2cc(OC)ccc2OC)CCS1` (stereo not given), with -8.4%; and `CC(=O)NNC(=O)CN1C(=O)/C(=C/c2ccccc2)SC1=S`, with -0.2%.
Take `O=C1CN(C(=O)N[C@@H](Cc2ccccc2)C(=O)N[C@@H](Cc2ccccc2)C(=O)O)c2ccccc2N1`: the inhibition is 6.4%.
Take `O=Cc1[nH]c2ccccc2c1N(C(=O)CCl)c1ccc([N+](=O)[O-])cc1`: the inhibition was 80.7% (active).
With `Cc1ccccc1Cn1c2ccccc2c2cnn(CC(=O)NCCCN3CCN(C)CC3)c(=O)c21`, the inhibition was -6.2%.
On to `O=C(/C=C/c1c[nH]c2ccccc12)c1ccccc1`, for which the inhibition is -6.3%.
For the compound `CC(=O)c1sc2nc(-c3cccs3)cc(C(F)(F)F)c2c1N`, the inhibition was 19.7%.
Next, `CCC(NC(=O)NC1CCCCC1)c1ccccc1` (stereo not given): 103% (active); `O=C(O)c1ccc(-c2sc(Nc3ccccc3)n[n+]2-c2ccc(F)cc2)cc1`: 0.5%; `CC(=O)N1CC=C2C(C#N)=C(N)C(C#N)(C#N)[C@H](c3ccoc3)[C@H]2C1`: 2.7%.
Regarding `COc1cc(CN2CCCC(C)C2)ccc1OCc1ccccc1` (stereo not given), the inhibition was 9.5%.
Regarding `Cc1ccc(Cn2ncc3c(N4CCN(Cc5ccc(Cl)cc5)CC4)ncnc32)cc1`, the inhibition is 11.6%.
Consider `COc1ccc(/C=C2/S/C(=N/N=C3\CC4CCC3(C)C4(C)C)NC2=O)cc1` (stereo not given), for which the inhibition was 1.4%.
As for `CC(C)NC(=O)/C(C#N)=C\c1ccc(N(C)C)o1`, the inhibition is 50% (active).
For `NNC(=O)c1oc2nc(-c3ccco3)cc(-c3ccco3)c2c1N`, the inhibition was 92.5% (active).
`CCOC(=O)CN1CC23C=CC(O2)C(C(=O)NCc2ccccc2OC)C3C1=O` (stereo not given): the inhibition is 13.9%.
For the compound `COCc1cc(/C=N\NC(=O)Cc2ccc(Cl)cc2)ccc1OC`, the inhibition was 1.9%.
As for `Cc1cc(SCC(=O)N/N=C/c2ccc(C(=O)O)cc2)nc2ccccc12`, the inhibition is 1.1%.
Consider `COc1ccc(NC(=O)COC(=O)C2CC(=O)N(c3ccc(C)cc3)C2)cc1` (stereo not given), for which the inhibition was -10.1%.
Then `O=[N+]([O-])c1c(Nc2cccc(O)c2)cc(Cl)c2nonc12`, with 35%; and `CC(C)N1C(=O)S/C(=C/c2ccc(Sc3nc4ccccc4[nH]3)o2)C1=O`, with -6.1%; and `COc1cc(/C=C2/SC(=S)N(Cc3ccccc3)C2=O)ccc1O`, with -5.7%.
As for `Cc1nn(-c2ccccc2)nc1C(N)=O`, the inhibition was 12.1%.
In the case of `N#C/C(=C/c1ccc(Sc2nc3ccccc3[nH]2)o1)c1cccc(F)c1`, the inhibition is -1.5%.
Next, `N=C1/C(=C\c2ccc(-c3ccc(C(=O)O)cc3)o2)C(=O)N=C2SC=C(c3ccccc3)N12`: 43%; `Cn1c(=O)[nH]c(=O)c2c1nc(Sc1nc3ccccc3s1)n2Cc1ccccc1`: 13.4%; `N#Cc1cccc(NC(=O)NCCc2c[nH]c3ccccc23)c1`: -5.4%.
As to `CCN1C(=O)/C(=C/C=C2/Sc3ccccc3N2CCO)SC1=S`, the inhibition was -15.5%.
On to `COc1cc(N2CCCC2)c(OC)cc1/C=C(/C#N)c1cccc(F)c1`, for which the inhibition was 30.4%.
Regarding `O=C(CCN1C(=O)/C(=C/c2ccc3c(c2)OCO3)SC1=S)Nc1cccc(C(=O)O)c1`, the inhibition is -7.5%.
On to `CCN(CC)S(=O)(=O)c1ccc(Cl)c(NC(=O)c2ccccc2C)c1`, for which the inhibition is 4.8%.
In the case of `N#C/C(=C/c1ccc(N2CCOCC2)o1)C(=O)NC1CCCCC1`, the inhibition is 9.2%.
`CC(=O)NS(=O)(=O)c1ccc(NC(=O)/C=C/c2cn(-c3ccccc3)nc2-c2ccccc2)cc1`: the inhibition was -3%.
Consider `O=C(CCCN1C(=O)S/C(=C\C=C\c2ccccc2)C1=O)Nc1ccc(O)cc1`, for which the inhibition is 18.5%.
Consider `NC(=O)c1cc2cc([N+](=O)[O-])ccc2oc1=O`, for which the inhibition was -20%.
Then `Cc1[nH]c2ccccc2c1/C=C/c1cc[n+](C)cc1`, with 71.2% (active); and `CSc1nc2ccccc2cc1/C=C(\C#N)c1cccc(Cl)c1`, with 3.7%.
For `CC(C)c1ccc(NC(=O)CSc2nc3ccsc3c(=O)n2CCC(=O)O)cc1`, the inhibition was 6.9%.
Take `CCN(CC)c1ccc(/C=C(/C#N)C(=O)NC(C)C)o1`: the inhibition is 14.3%.
For `CCn1c(O)c(/C=C/C=C/C=Nc2ccccc2)sc1=S`, the inhibition was -0.5%.
With `CCCC(=O)N1CCN(c2nc3c(OC)ccc(Cl)c3s2)CC1`, the inhibition is 12.2%.
Take `Cc1ccc(CNC(=S)NC2CCCCC2)cc1`: the inhibition is -8.5%.
Take `Cc1cc(/C=C(\C#N)c2nc3ccccc3[nH]2)c(C)n1C`: the inhibition was -1.1%.
Consider `O=C(NCC1CC1)Nc1ccccc1`, for which the inhibition is -5%.
With `CCCOc1ccc([C@@H]2C3CN(C(=O)OCC)CC=C3C(C#N)=C(N)C2(C#N)C#N)cc1OC` (stereo not given in full), the inhibition was 16.5%.
Then `CSC1=NSC2=NC(=O)/C(=C/c3coc4ccccc4c3=O)C(=N)N12`, with 4.5%.
On to `CC(/C=C1\SC(=S)N(CCCC(=O)Nc2ccc(C(=O)O)cc2)C1=O)=C\c1ccccc1`, for which the inhibition is 114% (active).
For the compound `O=C(Nc1ccc(Cl)c(S(=O)(=O)N2CCOCC2)c1)c1ccccc1-c1ccc(C(F)(F)F)cc1`, the inhibition was -5.3%.
Regarding `CCCN1C=CC(=C/C=C(\C#N)C(=O)OCC)C=C1`, the inhibition is 7.2%.
For `CC(=O)N1CCc2cc(S(=O)(=O)CCC(=O)N3CCN(c4ccccc4F)CC3)ccc21`, the inhibition was 6.2%.
Consider `CC(=O)n1cc(N(C(=O)CCl)c2ccc([N+](=O)[O-])cc2)c2ccccc21`, for which the inhibition was -2.4%.
In the case of `C[C@H](NC(=O)c1nc[nH]c1C(=O)N[C@H](C)c1ccccc1)C(=O)OC(C)(C)C`, the inhibition is 5.8%.
Take `O=C(O)COc1ccc(/C=C/C(=O)c2ccc3ccccc3c2)cc1`: the inhibition was 12.2%.
With `COC(=O)c1cnn(-c2ccccc2)c1/C=N/NC(=S)Nc1ccc(Cl)cc1`, the inhibition was -10.9%.
As for `Cn1c(=O)cc(OCC(=O)NCCc2ccc(Cl)cc2)c2ccccc21`, the inhibition is 13.1%.
For `Cc1nc2c(C(=O)NCc3ccc4c(c3)OCO4)cnn2c(C)c1Cc1ccc(F)cc1Cl`, the inhibition is -16.4%.
For the compound `Cc1cc(=O)cc(C)n1-c1ccc(Cl)cc1`, the inhibition was -8.7%.
Regarding `CCCCc1ccc(/C=C2\C(=O)c3ccccc3C(O)=C2C(=O)OCC)cc1`, the inhibition was 59% (active).
Next, `COc1cccc(OC)c1OCc1cc(C2C3CCCC=C3C(C#N)=C(N)C2(C#N)C#N)c(C)cc1C` (stereo not given): 7%; `Cc1ccc(-c2c(C(=O)N/N=C/c3ccc(C)o3)nnn2-c2nonc2N)cc1`: 9.3%.
For `N=C1/C(=C\c2ccc(-c3cc(Cl)cc(Cl)c3)o2)C(=O)N=C2SC=C(c3ccccc3)N12`, the inhibition is -4.5%.
For `Cc1ccc(/C(C#N)=C\c2ccc(N3CCOCC3)o2)cc1`, the inhibition was 27.2%.

(Values after PubChem BioAssay AID2058 (Sanford-Burnham Center for Chemical Genomics, 2009).)
